Hits are enriched below; roughly 4% of the tested compounds scored in any of these assays.
D1 ag: human D1 receptor agonism. HEK293 T-REx D1 cells, calcium flux, agonist mode. activation, % at 2 µM. AID 504660. 360,000 tested, 1% active. P21728
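Tetracycline-induced HEK293 TREx D1 cells, force-coupled to calcium signalling, were dye-loaded with a no-wash calcium kit. Compound was pin-added after a 10 s baseline. Fluorescence was read kinetically at 1 cycle/s for 180 s, with calcium rises flagged as agonism.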
D1 PAM: human D1 dopamine receptor positive modulation | 360,000 tested, 0.036% active | potentiation, % at 10 µM | P21728 | HEK293 TREx D1 cells, calcium flux, dopamine EC20 potentiation | AID 504651; in the data active = potentiation above about 30%
TRHR ag: activates the human TRH receptor; 360,000 tested, 0.18% active; P34981; activation, % at 2 µM; TRHR cells, calcium flux fluo-8, FDSS agonist mode
Target sequence (P34981 whole entry, looked up): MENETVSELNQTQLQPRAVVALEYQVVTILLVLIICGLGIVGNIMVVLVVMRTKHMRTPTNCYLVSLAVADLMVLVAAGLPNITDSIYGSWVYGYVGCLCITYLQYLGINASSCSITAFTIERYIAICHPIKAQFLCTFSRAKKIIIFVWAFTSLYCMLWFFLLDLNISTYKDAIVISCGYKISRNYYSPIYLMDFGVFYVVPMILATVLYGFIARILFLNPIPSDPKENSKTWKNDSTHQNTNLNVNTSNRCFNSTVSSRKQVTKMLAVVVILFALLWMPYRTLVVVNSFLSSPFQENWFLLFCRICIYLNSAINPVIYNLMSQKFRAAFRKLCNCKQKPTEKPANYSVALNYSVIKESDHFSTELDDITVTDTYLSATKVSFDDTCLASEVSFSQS
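Fluo-8-loaded TRHR cells; 10 s baseline, compound added, kinetic Ca2+ fluorescence read 1/s, agonist mode.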
TRHR enhancer: allosterically enhances the human TRH receptor. P34981. TRHR cells, fluo-8 calcium fluorescence, EC20 TRH enhancement. enhancement, % at 2 µM. 360,000 tested, 0.66% active. AID 493056; in the data active = enhancement above about 30%
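TRHR-expressing cells loaded with fluo-8 calcium dye were read kinetically (ex 480/em 530) during compound addition, then stimulated with an EC20 of TRH (10 nM final). Enhancement of the Gq-mediated intracellular calcium response was scored.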
D1 antag: blocks dopamine activation of the human D1 receptor; 360,000 tested, 3.2% active; HEK293 TREx D1 cells, calcium flux, dopamine EC80; hits give low values; activity change, negative = inhibition, % at 10 µM; P21728; in the data active = activity change below about -30%
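After overnight tetracycline induction at 30 C, force-coupled D1 HEK293 cells took up a no-wash calcium dye at room temperature. Compounds were added and monitored 180 s, and the response to EC80 dopamine was then recorded.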
Glioma ERSR ind: inducers of ER stress response in human glioma cells; 420,000 tested, 0.02% active; U87-MG GRP78 promoter luciferase reporter, 16 h; Potency, µM, hits mostly activators; AID 602332; active = well fitted activation curve with a large enough effect; note: series mostly up to about 76 µM; nearly all actives have a fitted effect of over 35% in size
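ERSR induction read as luciferase luminescence (Bright-Glo, 10 min at room temperature) in stably transfected human U87-MG glioma cells exposed to compounds for 16 h, using GRP78 as sensor.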
Large screens that a line does not name were inactive; ! = not confirmed by another sample. Cut-off read from the data, not from the text of the source, unless noted: active = activation above about 30%; inactive = the rest.

Cc1ccc(-c2nc(N)sc2CC(=O)OCC(=O)N2C(C)CCCC2C)cc1 (configuration not stated)	none
Cc1cc(N2CCN(C)CC2)n2nc(-c3ccc(Cl)cc3)nc2n1	none
O=C(CNC(=O)c1ccccc1F)N/N=C/c1cc(Br)ccc1OC(=O)/C=C/c1ccco1	none
COc1cccc(NS(=O)(=O)c2ccc3c(c2)CCCN3C(=O)C2CCC2)c1	D1 antag -52
COc1cc(SC)ccc1C(=O)NCc1ccccc1	none
Cn1c(CNC(=O)CSc2nc(-c3ccccc3F)nc3cc(=O)[nH]n23)nc2ccccc21	D1 antag -58
CCN1CCN(Cc2cccc(Oc3ccc(Cl)cc3)c2)CC1	D1 antag -64.5
COc1nnc(-c2ccc(N3CCCCC3)c(NC(=O)c3ccc(Cl)cc3)c2)c2ccccc12	TRHR enhancer 39
COc1ccc(C)cc1NC(=O)C(Sc1nnc(-c2cccs2)o1)c1ccccc1 (configuration not stated)	none
C(#Cc1ccc2c(c1)COc1c3ccccc3nn1-2)c1ccccc1	none
N=C1C(c2ccccc2)=C(O)CN1CCO	D1 antag -30
CN1CCc2c(sc3c2C(=O)NC(c2ccc(OC(=O)c4ccc(C(C)(C)C)cc4)cc2)N3)C1 (configuration not stated)	D1 ag 263.0, TRHR ag 121.4
COc1ccc(NC(=O)c2ccc(COc3ccccc3Br)o2)c(OC)c1	none (no result: D1 ag, D1 PAM, TRHR ag, TRHR enhancer, D1 antag)
CCOc1ccc(N(CC(=O)Nc2cccc(OC)c2)S(=O)(=O)c2c(C)noc2C)cc1	none
CC(C)CCN1CCN(Cc2cccn2-c2cccnc2)CC1CCO (configuration not stated)	D1 ag 30
COC(=O)c1sc2cc([N+](=O)[O-])cc(SCC(C)C)c2c1N	D1 ag 90.5
CC(OC(=O)/C(C#N)=C/c1ccc(N(C)C)cc1)C(=O)NCc1ccco1 (configuration not stated)	D1 ag 35.0 (no result: Glioma ERSR ind)
COc1ccc(C)cc1NC(=O)CSc1ccc(-c2sc(C)nc2C)nn1	D1 antag -50.4
CC1CCN(C(=O)c2ccc(COc3ccccc3Cl)o2)CC1	D1 antag -35.6
O=C(O)c1ccc(S(=O)(=O)N[C@@H](Cc2ccc(O)cc2)C(=O)O)cc1	none (no result: Glioma ERSR ind)
COC(=O)c1c(-c2ccc(OC)c(OC)c2)csc1N	D1 antag -34
Cc1cc(NC(=O)/C=C/c2cccc(F)c2)n(-c2nc3ccccc3[nH]2)n1	none
COc1ccc(NC(=O)c2ccc(COc3ccccc3)o2)c(OC)c1	D1 antag -30.9
COc1ccc(NS(=O)(=O)c2ccc(-c3cnc(C4CC4)o3)cc2)cc1OC	D1 antag -31
C=CC[C@H](CC(=O)NCCO)C(=O)N[C@@H](C)COC(=O)[C@H](CC=C)CC(=O)OC(C)(C)C	none (no result: D1 ag, D1 PAM, TRHR ag, TRHR enhancer, D1 antag)
COc1ccc(NC(=O)COc2ccc(C)nc2[N+](=O)[O-])cc1S(N)(=O)=O	D1 antag -40
Cc1ccc(S(=O)(=O)NCCSCc2ccccc2)cc1	D1 antag -30
COc1ccc2oc(C(=O)OCC(=O)NC3(C#N)CCCC3)c(C)c2c1	D1 antag -48.5
CCCCS(=O)(=O)C1CCS(=O)(=O)C1 (configuration not stated)	none
COc1cccc(C(=O)Cn2c(=O)n(CCC(=O)NCC3CCCO3)c(=O)c3cc(OC)c(OC)cc32)c1 (configuration not stated)	none
N/N=C(\c1ccccc1)c1cc(Br)ccc1N	none
O=C1CCCN1CCCNC(=S)Nc1ccccc1	D1 antag -38.2
CC(C)CN(CC(C)C)S(=O)(=O)N1CCC(C(=O)NC2CCCCCCC2)CC1	D1 antag -36
O=C(Nc1cc(S(=O)(=O)N2CCOCC2)ccc1Cl)c1cc2ccccc2o1	D1 antag -48
CC(=O)Oc1ccc(NC(=O)Cc2ccccc2)cc1	none
O=C(CCc1nc2ccccc2s1)OCC(=O)c1ccccc1	none
COc1ccc(-c2cc3ccc(O)cc3oc2=O)cc1OC	TRHR enhancer 31.5, Glioma ERSR ind inconclusive
O=c1c2ccccc2[nH]c(=S)n1CCCN1CCC(Cc2ccccc2)CC1	D1 antag -31
O=C(Cn1ccc(NC(=O)OCc2ccccc2)nc1=O)NCC1CCCO1 (configuration not stated)	none (no result: D1 antag)
COc1ccccc1OC(=O)c1ccc2nsnc2c1	none
FC(F)(F)c1cccc(NC(=S)Nc2ccc(Cl)c(Cl)c2)c1	none
COc1ccccc1CNC(=O)C(CC(C)C)NS(=O)(=O)c1ccc2c(c1)oc(=O)n2C (configuration not stated)	D1 antag -32!
Cc1ccccc1C(=O)N1N=C(c2ccc(NS(C)(=O)=O)cc2)CC1c1cccs1 (configuration not stated)	none
COc1cccc(NC(=O)CNS(=O)(=O)c2ccc(Cl)cc2)c1	none
O=C(N/N=C/c1cc(Br)cc(Br)c1O)c1ccncc1	D1 ag 54
OC(CNC1CCCC1)COc1c(F)cc(Br)cc1F (configuration not stated)	none
Cc1cc(C)n(C(=O)CNC(=O)c2cccs2)n1	TRHR enhancer 37.2
CCOC(=O)C1CCCN(c2nc3ccccc3nc2C(C#N)C(=O)NCc2ccccc2)C1 (configuration not stated)	D1 ag 32.6
O=C(Nc1ccc(-c2nc3ccccc3s2)c(OC(=O)c2ccccc2)c1)c1ccccc1	none
CC1CCC(NC(=O)c2ccc(/C=C3\Oc4ccccc4N(C)C3=O)cc2)CC1 (configuration not stated)	none (no result: Glioma ERSR ind)
CCCCCn1nc(C(=O)N(CCOC)c2c(N)n(CCCC)c(=O)[nH]c2=O)c2ccccc2c1=O	none
Cc1cc(C(=O)CSc2nnc(-c3cccs3)o2)c(C)n1-c1ccccc1	D1 antag -54.9
Cc1cc(N2C(=O)C(O)=C(C(=O)c3cc4ccccc4o3)C2c2ccc(Br)cc2)no1 (configuration not stated)	none
CC(C)(CC(=O)O)CC(=O)Nc1ccc(Cl)c(Cl)c1	D1 antag -58.3
Cc1c(C(=O)Nc2ccc(OCc3ccccc3)cc2)cccc1[N+](=O)[O-]	none
Cc1ccc(C(=O)Nc2nnc(CC(=O)N/N=C/c3ccc(O)c(O)c3)s2)cc1	none
CN(C)c1ccc(C=C2SC(=S)N(Cc3ccco3)C2=O)cc1	none (no result: D1 ag, D1 PAM, TRHR ag, TRHR enhancer, D1 antag)
Fc1ccc(C(Nc2ccccn2)c2c[nH]c3ccccc23)cc1 (configuration not stated)	none

Bioassay records deposited in PubChem by National Center for Advancing Translational Sciences (NCATS).
